PubChem BioAssay (NCI)
About 83,000 compounds went through this panel and 20% of them were active in at least one assay; those are over-represented in the sample as a whole.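 Values shown are percent growth following 48 h exposure of cells in 96-well plates to a single concentration of compound; below 10 was considered active.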 A number with no mark means an inactive call. The source made the active and inactive calls.

Each molecule was assayed on HL-60(TB) leukemia (assay: NCI-60 one-dose screen, 48 h (100 = growth as untreated, 0 = no growth, -100 = all killed)). Conditions: 10 µM unless noted.

SMILES	growth
Cc1c(C(C)(C)O)cn2ncnc(Oc3ccc(NC(=O)Nc4ccc(Cl)c(C(F)(F)F)c4)cc3)c12	26.6%
COc1ccccc1-c1nc2ccc3[nH]ncc3c2c2c1CCCC2	89.6%
Cn1cc(-c2nn3cc(-c4ccccc4)nc3s2)c2ccccc21	84.8%
CSc1nc2ncc([N+](=O)[O-])c(=O)n2[nH]1	106%
COc1ccc(C2CC(c3ccc4c(c3)OCO4)=NN2C=O)cc1 (centres undefined)	106%
CC1(O)CCCCC1O (centres undefined)	107%
CCC(CCC(C)C1CCC2C3CC=C4CC(O)CCC4(C)C3CCC12C)C(C)C (centres undefined) (tested in a mixture with another compound)	82.5%
COc1ccc(-c2cnc3ccccc3n2)cc1	97%
CCN1C(=O)N(CC)C2C1NN=c1s/c(=C\c3ccc([N+](=O)[O-])cc3)c(=O)n12 (centres undefined)	-37.9% (active)
O=C1/C=C/[C@@H](O)[C@@H]2C[C@@H](O)C[C@H]2/C=C/CCC[C@H](CO)O1	-25.4% (active)
O=C(O)C1C[C@](O)(c2ccc(F)cc2)[C@@H](c2ccc(F)cc2)O1 (some centres undefined)	91.6%
CCC[CH2][Sn]1([CH2]CCC)[O]C2C(CO)OC(n3ccc(N)nc3=O)C2[O]1 (centres undefined)	-36.6% (active)
CCOC(=O)C1(C(=O)OCC)N=C(c2ccccc2)C=C1c1ccccc1	87.2%
COc1ccc(S(=O)(=O)Nc2cc(/C=C\c3cc(OC)c(OC)c(OC)c3)cc(OC)c2OC)cc1OC	2.73% (active)
